High-throughput results (PubChem)
A selection: hits, their analogues and other compounds. The true share with any hit is near 18%.
DT40 TDP1 no CPT: qHTS for Inhibitors of human tyrosyl-DNA phosphodiesterase 1 (TDP1): qHTS in cells in absence of CPT; hit rate 15% among 420,000; DT40 Tdp1-/- hTDP1 cells, no CPT, ATP luminescence, 48 h; Potency, µM (titrated, usually from 46.2 µM), inactives show at the top dose activity change, negative = growth inhibition, actives largely listed as inhibitors; AID 686978, 2013; further: potency means the concentration at half of the fitted maximal effect; nearly all actives have a fitted effect of over 55% in size
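Growth kinetics read by CellTiter-Glo luminescence after ≥48 hr at 37 °C. Cells: DT40 Tdp1-/- stably carrying human TDP1, 400 per well, compound exposure in the absence of CPT (DMSO vehicle).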
Gal4-VP16 FLuc: inhibits Gal4-VP16 luciferase reporter, ROR gamma counter-screen | Drosophila S2 Gal4-VP16 UAS-luciferase, luminescence, 20 h | Potency, µM (series often up to 53.6 µM), for inactives: at the top dose activity, negative = inhibition, actives largely listed as inhibitors | hit rate 3.5% among 310,000;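 further: Gal4-VP16 expression switched on by copper sulfate through the metallothionein promoter; potency means the concentration at half of the fitted maximal effect; nearly all actives have a fitted effect of over 50% in size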
RORgamma inh: ROR gamma (mouse) transcription inhibition | Drosophila S2 Gal4-RORgamma UAS-luciferase reporter, 20 h | P51450 | Potency, µM (highest dose often 53.6 µM), for the others: at the top dose activity change, negative = inhibition, most hits filed as inhibitors | hit rate 5.4% among 310,000 | AID 2551; further: potency means the concentration at half of the fitted maximal effect; nearly all actives have a fitted effect of over 60% in size
Target sequence (P51450 whole entry, looked up, the tested form may be a part): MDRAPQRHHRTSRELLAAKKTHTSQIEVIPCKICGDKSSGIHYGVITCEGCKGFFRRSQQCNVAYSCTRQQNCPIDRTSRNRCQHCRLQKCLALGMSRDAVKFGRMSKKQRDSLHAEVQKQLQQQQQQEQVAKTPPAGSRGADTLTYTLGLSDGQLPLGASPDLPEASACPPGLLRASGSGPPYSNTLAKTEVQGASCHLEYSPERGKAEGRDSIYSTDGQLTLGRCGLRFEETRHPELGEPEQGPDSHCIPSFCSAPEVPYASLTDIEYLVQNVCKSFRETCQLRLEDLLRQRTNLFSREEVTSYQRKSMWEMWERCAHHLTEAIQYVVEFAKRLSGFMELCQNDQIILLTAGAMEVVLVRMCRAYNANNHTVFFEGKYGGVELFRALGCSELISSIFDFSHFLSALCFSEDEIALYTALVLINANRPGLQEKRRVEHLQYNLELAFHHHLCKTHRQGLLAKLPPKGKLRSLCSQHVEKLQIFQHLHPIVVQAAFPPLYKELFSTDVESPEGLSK
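Using a luciferase readout, inhibitors were identified by reduced reporter activity in Drosophila cells coexpressing a copper-inducible Gal4–ROR gamma fusion and UAS-driven Photinus luciferase, incubated 20 hr after 700 uM copper sulfate.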
TDP1 cell CPT: DT40-hTDP1 cell growth loss with CPT. hit rate 12% among 420,000. Potency, µM (titrated, usually from 46.2 µM), without a hit: at the highest dose activity change, negative = growth inhibition, usual class: inhibitors. AID 686979. chicken DT40 Tdp1-/-;hTDP1 cells + 20 nM CPT, ATP luminescence, 48 h; further: potency means the concentration at half of the fitted maximal effect; nearly all actives have a fitted effect of over 55% in size
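Chicken DT40 Tdp1-/- cells stably complemented with human TDP1 were seeded at 400 cells/well in medium containing 20 nM camptothecin, exposed to pin-transferred compounds, and grown at 37 °C for at least 48 hr. Viability was read as ATP luminescence.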
IL-1B inflam inh: inflammasome signaling inhibition, IL-1 beta readout. THP-1 LPS/ATP IL-1B secretion, AlphaLISA, 16 h; active compounds read low. activity change, % at 57.5 µM. hit rate 4.7% among 360,000. AID 743279; in the data active means activity change below about -50%; inconclusive means mostly about -30% to -49%
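Secreted IL-1B measured by AlphaLISA bead assay after 16 h compound exposure of THP-1 cells; compounds (final up to 57.5 uM) added 1 h before LPS (250 ng/mL) and ATP (1.25 mM) stimulation; lower signal means less secretion.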
LDHA inh: inhibitors of human lactate dehydrogenase A; P00338; hit rate 0.15% among 480,000; purified LDHA, NADH/diaphorase-resazurin fluorescence; active compounds read low; activity change, % (values are at about 110 or 230 µM); in the data active means activity change below about -30%; inconclusive means mostly about -25% to -30%;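 further: plate controls were DMSO wells for no effect and wells without enzyme for full effect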
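Remaining NADH was detected by diaphorase (0.133 mg/mL) converting 37 µM resazurin to fluorescent resorufin, read at 0 and 20 minutes. The preceding 5-minute room-temperature reaction used 2 nM LDHA, 0.2 mM sodium pyruvate and 0.06 mM NADH at pH 7.4.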
* marks the source's active call; other numbers are inactive results; u = inconclusive; x = no result shown; [ ] = dose if it differs, or a comment. Unless noted, the call rests on the fitted dose curve; in most records, active means well fitted curve in the direction sought with a large enough effect; inconclusive means small, poorly fitted or top-dose-only effect, or another doubt; inactive means no such curve, though single readings can be large; an effect the other way counts as inactive or inconclusive. Unless noted, on the % scale 0 is the no-effect control and ±100 the full control effect.

SMILES | DT40 TDP1 no CPT | Gal4-VP16 FLuc | RORgamma inh | TDP1 cell CPT | IL-1B inflam inh | LDHA inh
COc1cccc(Cc2nc3ccccc3nc2SCC(=O)N2CCCc3ccccc32)c1 | u | x | x | 18µM* | x | 9
N#CCOc1ccc2[nH]cc(C(C(=O)O)N3CCN(Cc4ccncc4)CC3)c2c1 (stereo not drawn) | x | x | x | x | x | 1
COc1ccc(-c2cc(NC(C)=O)c3ncc(-c4ccc(OC)c(OC)c4)n3c2)c(OC)c1 | 21µM* | x | x | 23µM* | -59* | 6
COc1ccccc1OC(C)C(=O)Nc1cccc(-c2nc3ccccc3o2)c1 (stereo not drawn) | 21µM* | x | x | u | x | 6
Cn1nc(-c2ccc(N3CCCCC3)c(NC(=O)c3ccco3)c2)c2ccccc2c1=O | 16µM* | -26% | -42% | 21µM* | 32 | -1
O=C(c1cc(Cl)c2c(c1)OCCO2)N1CCSc2ccccc21 | x | x | x | x | x | 3
COc1cccc(/C=N/NC(=S)Nc2cccc(C(=O)O)c2)c1O | -27% | -22% | u | u | 34 | -47*
CSc1nc(N(C)NC(=O)c2ccc(F)cc2)c2ccccc2n1 | 0.73µM* | 6%[0.365 µM] | u | 0.58µM* | 75 | -6
CN(CC(=O)NC(=O)NCCC1=CCCCC1)C1CCCCC1 | x | x | x | x | x | 5
Cc1ccc(C(=O)Nc2cccc(S(=O)(=O)N3CCCCC3)c2)cc1S(=O)(=O)N1CCOCC1 | u | x | x | u | -10 | -3
COc1ccc(NC(=O)CN2CCC(C(=O)c3ccc(F)cc3)CC2)c(OC)c1 | 21µM* | -6% | 33% | u | 45 | 1
Cc1cccc(/C(N)=N/OC(=O)Cc2cccc3ccccc23)c1 | -5% | -8% | -20% | 2% | 24 | -2
CC(C)(C)c1ccc(C(=O)c2c[nH]c(C(=O)NCc3cccnc3)c2)cc1 | 16µM* | u | u | 18µM* | -11 | -8
O=C(CSC1=Nc2ccccc2C2CC=NN12)Nc1ccc2c(c1)OCO2 (stereo not drawn) | 23µM* | 4% | -37% | 7.3µM* | u | -10
Cc1nnc(SCC(=O)Nc2cc(C(F)(F)F)ccc2N2CCOCC2)o1 | -8% | 5% | 17% | -28% | -6 | -6
COCCN(C(=O)c1ccco1)c1nc(-c2ccccc2)cs1 | u | 0% | 34% | -1% | 20 | 1
O=C(CSc1nc2ccccc2nc1N1CCOCC1)N1CCN(c2ccccc2)CC1 | 12µM* | 0% | 7% | 21µM* | -27 | 1
CSc1ccc(/C=N/n2c(C3CCCCC3)n[nH]c2=S)cc1 | u | u | 1.6µM* | u | -62* | -7
N#CC(C#N)=C(Nc1ccc(F)cc1)SCc1cccc(F)c1 | 2.6µM* | 14µM* | u | 2.6µM* | u | 0
Cc1ccc(C)c(NC(=O)CN(C)S(=O)(=O)c2ccc3c(c2)CCC(=O)N3)c1 | -27% | x | x | -10% | x | -4
O=S(=O)(c1ccc(F)cc1)N1CCC(c2nc3ccccc3[nH]2)CC1 | u | 5% | 30% | -26% | -14 | -13
CCOC(=O)Nc1sc(C(=O)N(CC)CC)c(C)c1C(=O)OCC | -17% | 2% | u | -11% | 0 | 0
O=C(CSc1nnc(CNC(=O)C23CC4CC(CC(C4)C2)C3)n1-c1ccccc1)Nc1ccc(F)cc1 | u | 1% | u | u | -28 | -5
C=CCNc1nc(C(=O)OCC(=O)Nc2ccccc2)cs1 | x | x | x | x | x | 7
CCNc1ncc2nc(-c3ccc(F)cc3)c(=O)n(-c3ccc(OC)cc3)c2n1 | 0.58µM* | -11% | -22% | 0.73µM* | x | x
SMILES | DT40 TDP1 no CPT | Gal4-VP16 FLuc | RORgamma inh | TDP1 cell CPT | IL-1B inflam inh | LDHA inh
O=C(NCc1ccccc1)c1ccc2c(c1)N(Cc1cccc(Cl)c1)C(=O)c1ccccc1S2(=O)=O | 4% | x | x | u | x | -3
CC(=O)c1cn(CC(=O)NCc2ccc3c(c2)OCO3)c2ccccc12 | 13µM* | 5% | -17% | 13µM* | 14 | 0
COCc1cccc(C(=O)NC(C)c2ccc(F)c(F)c2)c1 (stereo not drawn) | x | x | x | x | x | 2
O=c1c(-c2cccs2)nc2cnc(N3CCNCC3)nc2n1-c1ccccc1 | u | -10% | 5% | u | x | x
COc1cc(C2C(C#N)=C(N)Oc3n[nH]c(C)c32)cc(Br)c1OCc1ccccc1 (stereo not drawn) | x | x | x | x | x | -2
COc1ccc(/C=N/N2CCOCC2)cc1Cn1nc(C)c([N+](=O)[O-])c1C | u | -4% | -30% | -20% | 0 | -1
CCCc1ncc(CN2CCC(C(=O)Nc3cccc(-c4cscn4)c3)CC2)cn1 | 29µM* | -15% | 10% | u | -8 | -3
Cc1ccc(C(=O)NCc2ccco2)cc1S(=O)(=O)N1CCCCC1 | -19% | 13% | 41% | -26% | -8 | 2
Cc1ccc2[nH]c3c(NCCCN4CCCC4=O)ncnc3c2c1 | u | -13% | 57% | u | -12 | -1
Cc1c(N/N=C(\C#N)C(=O)c2ccc(Cl)cc2)c(=O)n(-c2ccccc2)n1C | 3.7µM* | 3.5µM* | 7.1µM* | 3.7µM* | 36 | -7
Cc1onc(-c2ccccc2)c1C(=O)N1CCN(c2ccccc2)CC1 | u | 1% | 0% | u | 19 | -1
CC(C)C(=O)Nc1ccc2oc(-c3ccc(F)cc3)nc2c1 | x | x | x | x | x | 0
CC1(c2ccc(OCC#N)cc2)C=C(c2ccc(OCC#N)cc2)n2nc(C(F)(F)F)nc2N1 (stereo not drawn) | u | -11% | u | u | -86* | 2
CCCCCCCCCCCCSCCC(=O)O | x | x | x | x | x | 13
O=C(c1ccc2c(c1)N(Cc1cccc(Cl)c1)C(=O)c1ccccc1S2(=O)=O)N1CCCCCC1 | 23µM* | x | x | 18µM* | x | 2
CC(C(=O)Nc1ccccc1)c1ccc(-c2ccccc2)c(F)c1 (stereo not drawn) | 23µM* | u | 31% | 18µM* | u | -3
Cc1cccc(CNC(=O)CCCn2c(=O)c3cccn3c3ccc(F)cc32)c1 | 23µM* | x | x | u | x | 0
Cc1ccccc1N1CCN(C2CCCN(C(=O)CCc3c(C)noc3C)C2)CC1 (stereo not drawn) | 23µM* | -1% | 18% | u | -3 | -8
CC(C)c1ccc(NC(=O)CCS(=O)(=O)c2ccc(Br)s2)cc1 | 16µM* | x | x | 18µM* | x | -2
CSc1nnc2c3c4c(sc3nc(-n3nc(C)cc3C)n12)COC(C)(C)C4 | 29µM* | -2% | -9% | u | 5 | -4
Cn1nnnc1NCc1ccccc1F | 1% | 3% | 0.63µM* | 7% | 11 | -3
COc1ccc(OC)c(C(=O)CC2(O)C(=O)N(C)c3ccc(Br)cc32)c1 (stereo not drawn) | x | x | x | x | x | 5
CC(NC(=S)Nc1c(Cl)cccc1OC(F)F)C(C)(C)C (stereo not drawn) | 3% | 11µM* | 13µM* | -6% | 4 | -5
CN(CCO)c1nc(-c2ccco2)c2c(c1C#N)CCCC2 | x | x | x | x | x | 14
